# Test results: PubChem BioAssay (EPA / NIEHS)
# Inconclusive results are not listed. Calls of active or inactive are those of the source. Rule for the calls, unless noted: active = hit-call score of the fitted dose curve at least 0.9, where 1 is the maximum; inconclusive = response in the unintended direction; inactive = score below 0.9.
# Key:
# [1] = biological target: Glutamate receptor ionotropic, kainate 1 (Rattus norvegicus) (UniProt P22756); experiment: NVS_IC_rKAR: NovaScreen (NVS) Ion Channel Assay for rat Kainic Acid Receptors (KAR) (AID 2283334; active = hit-call score of the fitted dose curve at least 0.9, where 1 is the maximum; inactive = score below 0.9)
# Summary of the method: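 Radioligand displacement binding using rat forebrain membranes, 1 h incubation, filter-based scintillation counting. Screened in duplicate at 25 uM, with actives retested in concentration-response up to 50 uM; fitted against DMSO.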
# [2] = NVS_IC_rCaBTZCHL: NovaScreen (NVS) Ion Channel Assay for Calcium Channel, Type L, Benzothiazepine Site (CaBTZCHL) (AID 2283337)
# Summary of the method: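 Radioligand displacement at the benzothiazepine site using rat cortical membranes; bound label measured by filtration and scintillation counting 1.5 h after dosing. Single-point 25 uM in duplicate, then concentration series; DMSO baseline.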
# [3] = biological target: bovine Gamma-Aminobutyric Acid Type A Receptor Agonist (GABAR Agonist), GABRA1 (gene 780973) (UniProt P08219); experiment: NVS_LGIC_bGABAR_Agonist: NovaScreen (NVS) Ligand-Gated Ion Channel Assay for bovine Gamma-Aminobutyric Acid Type A Receptor Agonist (GABAR Agonist) (AID 2283338)
# Summary of the method: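 Radioligand binding to bovine cerebellar membranes in agonist format, read by filter-based scintillation counting after 1 h. Primary screen in duplicate at 25 uM, with actives followed in concentration series. Gain of signal versus DMSO.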
# [4] = biological target: rat Glycine Receptor, Strychnine-sensitive (GlyRStrySens), Glra1 (gene 25674) (UniProt P07727); experiment: NVS_LGIC_rGlyRStrySens: NovaScreen (NVS) Ligand-Gated Ion Channel Assay for rat Glycine Receptor, Strychnine-sensitive (GlyRStrySens) (AID 2283341)
# Method: NVS_LGIC_rGlyRStrySens is a biochemical, single-readout assay that uses extracted gene-proteins from Rat spinal cord membranes in a tissue-based cell-free assay. Measurements were taken 1 hour after chemical dosing in a 48-well plate.NVS_LGIC_rGlyRStrySens is one of one assay component(s) measured or calculated from the NVS_LGIC_rGlyRStrySens assay. It is designed to make measurements of radioligand binding, a form of binding reporter, as detected with scintillation counting signals by Filter-based radiodetection technology.Data from the assay component NVS_LGIC_rGlyRStrySens was analyzed into 1 assay endpoint. This assay endpoint, NVS_LGIC_rGlyRStrySens, was analyzed in the positive analysis fitting direction relative to DMSO as the negative control and baseline of activity. Using a type of binding reporter, loss-of-signal activity can be used to understand changes in the binding as they relate to the gene Glra1. Furthermore, this assay endpoint can be referred to as a primary readout, because the performed assay has only produced 1 assay endpoint. To generalize the intended target to other relatable targets, this assay endpoint is annotated to the ion channel intended target family, where the subfamily is ligand-gated ion channel. […]
# [5] = biological target: rat Peripheral-type Benzodiazepine Receptor (PBR), Tspo (gene 24230) (UniProt P16257); experiment: NVS_MP_rPBR: NovaScreen (NVS) Membrane Protein Assay for rat Peripheral-type Benzodiazepine Receptor (PBR) (AID 2283335)
# Summary of the method: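 Rat kidney membranes; radioligand binding with displacement, filter-based scintillation counting, 1 h incubation. Primary screen in duplicate at 25 uM, actives followed in concentration series; loss of binding vs DMSO.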
# [6] = test system: guinea pig Histamine Receptor (H2), gene 100729734; experiment: NVS_GPCR_gH2: NovaScreen (NVS) G Protein-Coupled Receptor Assay for guinea pig Histamine Receptor (H2) (AID 2283342)
# Summary of the method: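 Radioligand displacement on guinea pig striatal membranes, 1 h after dosing, filter-based scintillation counting; loss of signal versus DMSO. Single-point screen at 25 uM in duplicate, then concentration-response up to 50 uM.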
# [7] = biological target: Voltage-gated inwardly rectifying potassium channel KCNH2 (Homo sapiens) (UniProt Q12809); experiment: NVS_IC_hKhERGCh: NovaScreen (NVS) Ion Channel Assay for human Potassium Channel ERG (KhERGCh) (AID 2283333)
# Summary of the method: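 Cell-free radioligand competition binding on hERG protein extracted from CHO cells, read by filter-based scintillation counting 0.75 h after dosing. Primary screen at 25 uM in duplicate, actives followed in concentration series. Signal loss fitted versus DMSO.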
# [8] = biological target: Small conductance calcium-activated potassium channel protein 1 (Rattus norvegicus) (UniProt P70606); experiment: NVS_IC_rKCaCh: NovaScreen (NVS) Ion Channel Assay for rat Potassium Channel, Ca2+ Act., VI (KCaCh) (AID 2283336)
# Summary of the method: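 Radioligand binding to rat forebrain membranes, cell-free, read 1 hour after dosing by filter-based scintillation counting. Compounds first run in duplicate at 25 uM, actives then in concentration series; loss of signal vs DMSO indicates displacement.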
# [9] = biological target: rat Glutamate, MK-801 Agonist Site (GluNMDA_MK801), Grin1 (gene 24408) (UniProt P35439); experiment: NVS_LGIC_rGluNMDA_MK801_Agonist: NovaScreen (NVS) Ligand-Gated Ion Channel Assay for rat Glutamate, MK-801 Agonist Site (GluNMDA_MK801) (AID 2283340)
# Summary of the method: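 Radioligand binding at MK-801 site in rat forebrain membranes, 1.5 h incubation, filter-based scintillation counting. Initially 25 uM in duplicate; actives then run in concentration-response up to 50 uM, fitted for gain of signal versus DMSO.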
# [10] = biological target: human Androgen Receptor (AR), AR (gene 367) (UniProt P10275); experiment: NVS_NR_hAR: NovaScreen (NVS) Nuclear Receptor Binding Assay for human Androgen Receptor (AR) (AID 2283332)
# Summary of the method: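 Actives from a duplicate 25 uM single-point screen went on to concentration series. Read-out after 20 h was scintillation counting of displaced radioligand in LnCAP extract, with DMSO as baseline.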
# Chain of rat Peripheral-type Benzodiazepine Receptor (PBR), Tspo (gene 24230) (P16257 whole entry, looked up): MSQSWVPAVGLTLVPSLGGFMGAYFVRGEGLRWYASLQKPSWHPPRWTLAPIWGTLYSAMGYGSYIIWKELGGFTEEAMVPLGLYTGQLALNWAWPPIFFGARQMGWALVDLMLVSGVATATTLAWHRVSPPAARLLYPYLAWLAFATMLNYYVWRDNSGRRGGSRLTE
# Chain of bovine Gamma-Aminobutyric Acid Type A Receptor Agonist (GABAR Agonist), GABRA1 (gene 780973) (P08219 whole entry, looked up): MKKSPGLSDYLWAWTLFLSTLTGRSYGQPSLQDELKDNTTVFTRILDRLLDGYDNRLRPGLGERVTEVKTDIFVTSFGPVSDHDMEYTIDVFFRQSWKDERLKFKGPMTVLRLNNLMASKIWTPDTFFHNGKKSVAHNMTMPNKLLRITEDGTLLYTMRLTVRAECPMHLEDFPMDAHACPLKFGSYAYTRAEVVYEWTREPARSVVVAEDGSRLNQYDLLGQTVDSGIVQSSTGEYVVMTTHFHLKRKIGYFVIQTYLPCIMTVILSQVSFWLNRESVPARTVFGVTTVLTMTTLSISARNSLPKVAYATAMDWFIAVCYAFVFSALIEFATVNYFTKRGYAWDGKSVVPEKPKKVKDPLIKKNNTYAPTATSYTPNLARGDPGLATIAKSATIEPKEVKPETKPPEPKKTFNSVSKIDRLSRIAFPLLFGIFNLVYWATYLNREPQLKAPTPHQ
# Chain of Glutamate receptor ionotropic, kainate 1 (Rattus norvegicus) (P22756 whole entry, looked up): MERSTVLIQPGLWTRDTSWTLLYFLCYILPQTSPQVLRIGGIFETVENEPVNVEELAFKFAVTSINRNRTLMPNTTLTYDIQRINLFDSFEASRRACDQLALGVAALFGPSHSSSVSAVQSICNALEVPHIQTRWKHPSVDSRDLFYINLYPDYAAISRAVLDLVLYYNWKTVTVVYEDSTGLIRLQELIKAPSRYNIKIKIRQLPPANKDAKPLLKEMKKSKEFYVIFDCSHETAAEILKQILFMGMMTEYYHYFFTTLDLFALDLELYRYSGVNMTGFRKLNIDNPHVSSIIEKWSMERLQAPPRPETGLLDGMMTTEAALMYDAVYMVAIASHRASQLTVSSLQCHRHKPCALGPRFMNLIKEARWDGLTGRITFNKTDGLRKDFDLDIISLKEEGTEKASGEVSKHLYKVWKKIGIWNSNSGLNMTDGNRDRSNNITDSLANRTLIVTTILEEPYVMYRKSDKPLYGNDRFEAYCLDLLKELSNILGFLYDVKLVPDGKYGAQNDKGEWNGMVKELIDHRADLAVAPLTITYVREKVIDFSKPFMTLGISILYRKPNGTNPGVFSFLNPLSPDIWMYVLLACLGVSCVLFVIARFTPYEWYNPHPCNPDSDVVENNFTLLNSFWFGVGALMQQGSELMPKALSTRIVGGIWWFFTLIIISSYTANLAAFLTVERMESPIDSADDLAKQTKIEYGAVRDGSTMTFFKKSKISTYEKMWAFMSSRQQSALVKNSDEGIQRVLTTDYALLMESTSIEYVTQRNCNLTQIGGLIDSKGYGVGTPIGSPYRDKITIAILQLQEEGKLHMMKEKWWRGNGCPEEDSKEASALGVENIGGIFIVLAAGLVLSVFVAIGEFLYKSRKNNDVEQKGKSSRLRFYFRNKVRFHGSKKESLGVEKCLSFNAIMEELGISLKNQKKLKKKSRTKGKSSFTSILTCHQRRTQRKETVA
# Chain of Small conductance calcium-activated potassium channel protein 1 (Rattus norvegicus) (P70606 whole entry, looked up): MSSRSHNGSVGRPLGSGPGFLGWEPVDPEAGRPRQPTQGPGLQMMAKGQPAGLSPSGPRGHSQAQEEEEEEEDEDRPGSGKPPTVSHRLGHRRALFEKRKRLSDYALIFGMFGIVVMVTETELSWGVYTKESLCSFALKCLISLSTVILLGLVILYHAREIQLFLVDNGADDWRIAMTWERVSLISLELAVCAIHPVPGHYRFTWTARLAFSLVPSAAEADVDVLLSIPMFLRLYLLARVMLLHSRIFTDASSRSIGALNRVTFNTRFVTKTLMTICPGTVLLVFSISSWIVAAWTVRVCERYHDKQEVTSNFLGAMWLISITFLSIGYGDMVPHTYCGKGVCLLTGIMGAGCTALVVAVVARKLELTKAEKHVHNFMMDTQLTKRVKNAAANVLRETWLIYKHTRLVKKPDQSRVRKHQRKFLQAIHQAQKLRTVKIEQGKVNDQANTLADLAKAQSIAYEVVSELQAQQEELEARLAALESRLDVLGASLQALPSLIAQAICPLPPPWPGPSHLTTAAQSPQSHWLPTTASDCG
# Chain of rat Glycine Receptor, Strychnine-sensitive (GlyRStrySens), Glra1 (gene 25674) (P07727 whole entry, looked up): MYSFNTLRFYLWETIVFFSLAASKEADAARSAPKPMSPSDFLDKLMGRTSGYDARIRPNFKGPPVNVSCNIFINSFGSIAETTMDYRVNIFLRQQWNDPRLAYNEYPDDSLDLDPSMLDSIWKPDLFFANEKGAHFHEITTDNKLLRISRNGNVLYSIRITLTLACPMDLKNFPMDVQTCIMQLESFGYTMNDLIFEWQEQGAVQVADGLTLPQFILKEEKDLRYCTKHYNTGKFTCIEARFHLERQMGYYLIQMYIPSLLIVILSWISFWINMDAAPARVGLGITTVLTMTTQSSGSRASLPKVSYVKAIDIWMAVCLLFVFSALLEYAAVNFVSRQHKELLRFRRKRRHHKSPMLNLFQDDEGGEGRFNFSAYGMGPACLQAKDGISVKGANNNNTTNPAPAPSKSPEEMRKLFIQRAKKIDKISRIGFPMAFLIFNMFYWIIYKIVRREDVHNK
# Chain of human Androgen Receptor (AR), AR (gene 367) (P10275 whole entry, looked up): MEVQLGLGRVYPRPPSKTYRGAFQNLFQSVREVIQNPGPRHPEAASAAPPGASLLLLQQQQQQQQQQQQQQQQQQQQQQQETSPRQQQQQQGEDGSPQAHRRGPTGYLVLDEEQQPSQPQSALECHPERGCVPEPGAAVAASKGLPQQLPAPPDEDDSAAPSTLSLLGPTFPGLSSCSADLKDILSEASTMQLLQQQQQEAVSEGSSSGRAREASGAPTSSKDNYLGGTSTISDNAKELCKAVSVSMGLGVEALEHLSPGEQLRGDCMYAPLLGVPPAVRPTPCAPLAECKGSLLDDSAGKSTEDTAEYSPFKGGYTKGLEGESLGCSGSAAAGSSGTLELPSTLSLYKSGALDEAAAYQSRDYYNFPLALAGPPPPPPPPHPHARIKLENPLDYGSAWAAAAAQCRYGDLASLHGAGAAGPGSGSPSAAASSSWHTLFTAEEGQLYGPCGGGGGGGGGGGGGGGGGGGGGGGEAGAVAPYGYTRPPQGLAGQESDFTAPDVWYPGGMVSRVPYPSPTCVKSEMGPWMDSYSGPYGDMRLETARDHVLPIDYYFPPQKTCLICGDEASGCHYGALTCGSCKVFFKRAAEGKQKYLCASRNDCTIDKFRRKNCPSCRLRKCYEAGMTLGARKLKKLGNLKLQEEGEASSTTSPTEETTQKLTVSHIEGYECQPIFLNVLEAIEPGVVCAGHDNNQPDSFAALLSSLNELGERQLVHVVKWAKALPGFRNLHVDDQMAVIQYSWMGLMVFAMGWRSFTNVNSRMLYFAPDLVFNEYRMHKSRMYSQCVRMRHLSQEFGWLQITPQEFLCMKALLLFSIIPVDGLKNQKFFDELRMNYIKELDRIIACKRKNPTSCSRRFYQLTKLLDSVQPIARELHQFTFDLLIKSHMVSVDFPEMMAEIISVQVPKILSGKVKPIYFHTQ
# Chain of Voltage-gated inwardly rectifying potassium channel KCNH2 (Homo sapiens) (Q12809 whole entry, looked up): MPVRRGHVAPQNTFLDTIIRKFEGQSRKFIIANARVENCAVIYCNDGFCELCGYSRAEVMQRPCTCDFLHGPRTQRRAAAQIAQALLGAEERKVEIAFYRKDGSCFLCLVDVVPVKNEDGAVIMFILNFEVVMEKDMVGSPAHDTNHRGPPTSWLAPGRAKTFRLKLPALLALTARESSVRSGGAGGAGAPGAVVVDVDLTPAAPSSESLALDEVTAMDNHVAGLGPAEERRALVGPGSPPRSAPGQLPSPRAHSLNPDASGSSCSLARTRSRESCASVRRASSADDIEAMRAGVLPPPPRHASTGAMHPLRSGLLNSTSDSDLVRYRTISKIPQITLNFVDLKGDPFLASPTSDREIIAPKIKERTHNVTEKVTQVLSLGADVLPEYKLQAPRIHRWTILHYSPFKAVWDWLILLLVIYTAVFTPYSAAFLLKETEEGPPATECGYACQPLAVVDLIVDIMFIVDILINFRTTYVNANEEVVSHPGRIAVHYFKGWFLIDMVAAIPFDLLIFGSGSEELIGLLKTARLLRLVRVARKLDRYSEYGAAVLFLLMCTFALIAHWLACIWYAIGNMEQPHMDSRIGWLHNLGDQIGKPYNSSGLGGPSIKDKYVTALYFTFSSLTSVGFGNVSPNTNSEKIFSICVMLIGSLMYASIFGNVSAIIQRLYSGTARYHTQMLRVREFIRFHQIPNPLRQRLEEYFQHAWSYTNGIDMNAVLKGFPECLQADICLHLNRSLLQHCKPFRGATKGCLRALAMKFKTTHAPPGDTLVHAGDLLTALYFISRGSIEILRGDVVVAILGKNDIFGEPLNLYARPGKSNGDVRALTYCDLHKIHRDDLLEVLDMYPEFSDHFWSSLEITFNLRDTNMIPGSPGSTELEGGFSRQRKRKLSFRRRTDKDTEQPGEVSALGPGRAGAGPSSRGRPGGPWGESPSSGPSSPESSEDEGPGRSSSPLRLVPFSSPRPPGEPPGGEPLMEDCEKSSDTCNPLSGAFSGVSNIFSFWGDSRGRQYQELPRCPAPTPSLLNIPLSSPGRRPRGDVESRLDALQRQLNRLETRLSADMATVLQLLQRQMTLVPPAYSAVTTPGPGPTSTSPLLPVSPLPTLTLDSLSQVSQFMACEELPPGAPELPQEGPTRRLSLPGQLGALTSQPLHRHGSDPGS
structure (smiles),measurement,setting,value
COc1cc(S(=O)(=O)O)c(C)cc1N=Nc1c(O)ccc2cc(S(=O)(=O)O)ccc12,outcome,[1],inactive
same,outcome,[2],inactive
COc1cc(C=O)ccc1O,outcome,[3],inactive
CCOc1ccc2c(c1)C(C)=CC(C)(C)N2,outcome,[3],inactive
O=C(N[C@@H](Cc1ccccc1)[C@@H](O)C(=O)N1C[C@@H](O)[C@@H](O)C1)c1cc2cc(Cl)ccc2[nH]1,outcome,[2],inactive
Cc1ccc(C)c(O)c1C,outcome,[4],inactive
Cc1oc(-c2ccccc2)nc1CCOc1cccc2c1ccn2CCC(=O)O,AC50,[5],46.5 µM (active)
CCCCCCCC=O,outcome,[1],inactive
CC(C)(C)c1cc(O)c(C(C)(C)C)cc1O,outcome,[3],inactive
Cc1cccc([N+](=O)[O-])c1C,outcome,[3],inactive
CCCCCCC(=O)OCC,outcome,[1],inactive
Cc1nc(-c2ccc3c(c2)CCN(CCC2CCC(NC(=O)/C=C/c4ccc(F)cc4)CC2)CC3)no1 (configuration not stated),outcome,[2],inactive
same,AC50,[6],0.216 µM (active)
CN1CCN(Cc2cc(-c3ccc4[nH]c(=O)oc4c3)co2)[C@@H](c2ccc(F)cc2)C1,outcome,[7],inactive
same,AC50,[2],5.34 µM (active)
same,AC50,[6],0.445 µM (active)
C=CCOC(=O)c1ccccc1C(=O)OCC=C,outcome,[5],inactive
CCCCN(CCCC)CCCC,outcome,[8],inactive
CC=Cc1ccc(O)c(OC)c1,AC50,[5],3.55 µM (active)
same,outcome,[8],inactive
COc1ccc(S(=O)(=O)N2C(=O)[C@@](c3ccccc3OC)(N3C[C@H](O)C[C@H]3C(=O)N(C)C)c3cc(Cl)ccc32)c(OC)c1,AC50,[2],3.53 µM (active)
NS(=O)(=O)c1cc2c(cc1Cl)NCNS2(=O)=O,outcome,[5],inactive
CCCCC(CC)COC(=O)CC(C(=O)OCC(CC)CCCC)S(=O)(=O)O (configuration not stated),AC50,[5],9.22 µM (active)
same,outcome,[9],inactive
Cc1ccc(C(C)C)c(O)c1,outcome,[5],inactive
same,outcome,[3],inactive
Nc1nc(N)c2nc(CNc3ccc(C(=O)N[C@@H](CCC(=O)O)C(=O)O)cc3)cnc2n1,outcome,[1],inactive
CC(=O)OCCOCCOCCOC(C)=O,outcome,[3],inactive
NC(=O)Cn1c(=O)cc(CCN2CCN(c3nccc4sccc34)CC2)c2ccc(F)cc21,AC50,[5],1.6 µM (active)
same,AC50,[6],1.82 µM (active)
CC(C)c1ccc(C(=O)N=C(N)N)cc1S(C)(=O)=O,outcome,[5],inactive
same,outcome,[9],inactive
Oc1ccc2c(c1)OC[C@@H](N1CCC(O)(c3ccc(F)cc3)CC1)[C@H]2O,outcome,[2],inactive
CCc1c(C(=O)NN2CCCCC2)nn(-c2ccc(Cl)cc2Cl)c1-c1ccc(Br)cc1,outcome,[2],inactive
same,outcome,[6],inactive
Nc1ccc(S(=O)(=O)c2ccc(N)cc2)cc1,AC50,[5],3.28 µM (active)
CCCCCCCCCCC,outcome,[10],inactive
